Assay [1] addresses Cytochrome P450 3A7 (Homo sapiens) (UniProt P24462). The experiment in a line: Cytochrome P450 family 3 subfamily A member 7 (CYP3A7) small molecule antagonists: luciferase biochemical qHTS assay (AID 1963596). Further: nearly all actives have a fitted effect of over 40% in size. The note with it: P450-Glo CYP3A7 enzyme luminescence, 1 h; series mostly up to 57.4 µM. The method in brief: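 P450-Glo luminescent assay: CYP3A7 enzyme converts a proluciferin substrate to luciferin, detected by luciferase reagent; light proportional to activity. Compounds in DMSO preincubated 10 min with enzyme-substrate mix at room temperature, then NADPH regeneration added for 1 h.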
For orientation: Quantitative high-throughput screening tests each substance at several concentrations.

Assay [2] can be described thus: Viability qHTS for spleen associated tyrosine kinase inhibitor (SYKi) naive MV4-11 cells (AID 1963823). Further: nearly all actives have a fitted effect of over 40% in size. The note with it: MV4-11 AML viability, CellTiter-Glo luminescence, 72 h; series mostly up to 45 µM. The method in brief: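 SYK inhibitor-naive MV4-11 cells, 500 per well, exposed to compounds for 72 hr at 37 C, 5% CO2. Viability read as CellTiter-Glo luminescence after 10 min at room temperature.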

A short description of assay [3]: Viability qHTS for spleen associated tyrosine kinase inhibitor (SYKi) drug resistant MV4-11 cells (AID 1963824). Further: nearly all actives have a fitted effect of over 35% in size. The note with it: SYKi-resistant MV4-11 viability, CellTiter-Glo, 72 h; series mostly up to 45 µM. The method in brief: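 SYK-inhibitor-resistant MV4-11 AML cells were seeded at 500 per well onto compound and cultured 72 hours (37 °C, 5% CO2). CellTiter-Glo was then added, and after 10 min at room temperature, luminescence gave viability.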

Assay [4] can be described thus: Quantitative highthroughput screen to assess conditional lethalithy of NOMO1 cells grown in RPMI1640 with untreated serum (RPMI+s) (AID 1963876). Further: nearly all actives have a fitted effect of over 35% in size.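 On Viability: 100% = DMSO wells and 0% = empty wells without cells.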 The note with it: NOMO1 AML cells in RPMI+serum, CellTiter-Glo viability, 48 h; series mostly up to 45.8 µM. Put shortly:
(§1)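 Each medium arm—HPLM with 10% dialyzed FBS, or RPMI1640 with 5 mM glucose and 10% untreated or dialyzed FBS—was screened against an 11-point, 3-fold compound titration for 48 h at 37 °C, with CellTiter-Glo luminescence as endpoint.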

Assay [5] in a line: Quantitative highthroughput screen to assess conditional lethalithy of NOMO1 cells grown in RPMI1640 with dialyzed fetal bovine serum (RPMI+ds) (AID 1963877). Further: nearly all actives have a fitted effect of over 30% in size.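 On Viability: 100% = DMSO control wells and 0% = empty wells.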 The note with it: NOMO1 in RPMI+dialyzed FBS viability, ATP luminescence, 48 h; series mostly up to 45.8 µM. Put shortly:
as §1

A short description of assay [6]: Quantitative highthroughput screen to assess conditional lethalithy of NOMO1 cells grown in Human Plasma-Like Medium with dialyzed fetal bovine serum (HPLM+ds) (AID 1963878). Further: nearly all actives have a fitted effect of over 35% in size.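 On Viability: 100% = DMSO wells and 0% = empty wells on each plate.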 The note with it: NOMO1 AML cells in HPLM+ds, CellTiter-Glo viability, 48 h; series mostly up to 45.8 µM. Put shortly:
as §1

The nature of assay [7]: Quantitative highthroughput screen to assess conditional lethalithy of P12 Ichikawa cells grown in Human Plasma-Like Medium with dialyzed fetal bovine serum (HPLM+ds) (AID 1963879). Further: nearly all actives have a fitted effect of over 35% in size. The note with it: ATP luminescence, 48 h; Potency: viability; series mostly up to 45.8 µM. The method in brief: as §1
Assay [8] is described as follows: Quantitative highthroughput screen to assess conditional lethalithy of P12 Ichikawa cells grown in RPMI1640 with untreated serum (RPMI+s) (AID 1963881). Further: nearly all actives have a fitted effect of over 35% in size.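 On Viability: 100% = DMSO wells and 0% = empty wells without cells.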 The note with it: ATP luminescence, 48 h; Potency: viability; series mostly up to 45.8 µM. Put shortly: as §1
Assay [9] can be described thus: Quantitative highthroughput screen to assess conditional lethalithy of P12 Ichikawa cells grown in RPMI1640 with dialyzed fetal bovine serum (RPMI+ds) (AID 1963880). Further: nearly all actives have a fitted effect of over 35% in size.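 On Viability: 100% = DMSO wells and 0% = empty wells on each plate.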 The note with it: ATP luminescence, 48 h; Potency: P12-Ichikawa viability; series mostly up to 45.8 µM. The method in brief:
as §1

Assay [10] can be described thus: Cellular viability qHTS for adrenocortical cancer (ACC) cell line NCI-H295R (AID 1963990). Further: nearly all actives have a fitted effect of over 60% in size. The note with it: CellTiter-Glo ATP luminescence, 48 h; series mostly up to 46.1 µM. Put shortly: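 IC50 and maximal efficacy derive from four-parameter logistic modelling of titration curves, with reads scaled between DMSO-only wells (0%) and doxorubicin hydrochloride (100% inhibition). Compounds spanned up to 46 uM over 48 h.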

The nature of assay [11]: Quantitative highthroughput screen to assess conditional lethalithy of SEM cells grown in RPMI1640 with unreated serum (RPMI+s) (AID 1963883). Further: nearly all actives have a fitted effect of over 35% in size.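 On Viability: 100% = DMSO wells and 0% = empty wells without cells.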 The note with it: SEM B-ALL cells, CellTiter-Glo viability, 48 h; series mostly up to 45.8 µM. The method in brief: as §1
(In ATP-based viability assays light output follows the ATP content of the culture.)

Assay [12] can be described thus: Cellular viability qHTS for adrenocortical cancer (ACC) cell line SW-13 (AID 1963989). Further: nearly all actives have a fitted effect of over 65% in size.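 On activity (max response): cells grown in serum-free medium with ITS supplement; on the % scale 0 is the no-effect control and ±100 the full control effect.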 The note with it: SW-13 ACC cells viability, CellTiter-Glo, 48 h; activity (max response): stronger effect = lower value. The method in brief: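 Luminescent ATP read-out (CellTiter-Glo, 20 min at room temperature) measured metabolically competent SW-13 cells after 48 h compound treatment. Final concentrations spanned up to 46 uM; bortezomib served as positive control.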

A short description of assay [13]: Quantitative highthroughput screen to assess conditional lethalithy of SEM cells grown in RPMI1640 with dialyzed fetal bovine serum (RPMI+ds) (AID 1963884). Further: nearly all actives have a fitted effect of over 35% in size.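 On Viability: 100% = DMSO control wells and 0% = empty wells without cells.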 The note with it: SEM B-ALL cells, RPMI+dialyzed FBS, CellTiter-Glo viability, 48 h; series mostly up to 45.8 µM. The method in brief:
as §1

Assay [14] is described as follows: Quantitative highthroughput screen to assess conditional lethalithy of SEM cells grown in Human Plasma-Like Medium with dialyzed fetal bovine serum (HPLM+ds) (AID 1963882). Further: nearly all actives have a fitted effect of over 35% in size. The note with it: SEM B-ALL cells in HPLM+ds, CellTiter-Glo viability, 48 h; series mostly up to 45.8 µM. The method in brief:
as §1

Several values for one entry are separate records, joined by “and”; a condition that tells them apart may be missing. Equal values may be shown once. Records with an inconclusive call do not appear. Activity calls are given as the source filed them. The call rests on the fitted dose curve; in most records, active means well fitted curve in the direction sought with a large enough effect; inconclusive means small, poorly fitted or top-dose-only effect, or another doubt; inactive means no such curve, though single readings can be large; an effect the other way counts as inactive or inconclusive.
Potency means the concentration at half of the fitted maximal effect.

Cytochrome P450 3A7 (Homo sapiens), sequence (P24462 whole entry, looked up): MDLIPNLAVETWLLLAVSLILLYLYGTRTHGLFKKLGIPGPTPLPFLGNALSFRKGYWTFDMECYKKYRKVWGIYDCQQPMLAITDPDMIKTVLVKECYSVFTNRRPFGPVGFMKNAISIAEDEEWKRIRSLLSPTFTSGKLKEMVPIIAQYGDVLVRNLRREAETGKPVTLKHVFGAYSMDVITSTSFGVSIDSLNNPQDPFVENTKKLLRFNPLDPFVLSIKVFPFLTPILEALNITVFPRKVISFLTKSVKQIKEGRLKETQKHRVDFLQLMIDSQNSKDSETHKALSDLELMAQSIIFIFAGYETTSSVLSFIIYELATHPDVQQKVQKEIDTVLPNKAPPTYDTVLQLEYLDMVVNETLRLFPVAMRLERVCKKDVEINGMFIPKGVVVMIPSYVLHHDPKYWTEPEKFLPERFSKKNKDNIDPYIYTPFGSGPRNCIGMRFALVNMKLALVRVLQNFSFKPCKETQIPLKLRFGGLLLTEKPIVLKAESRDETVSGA

In the case of `CN(C)CC(=O)N1CCC(c2ccc(NC(=O)c3ncc(C#N)[nH]3)c(C3=CCCCC3)c2)CC1`, the Potency result in assay [1], in assay [4], in assay [5], in [6], in assay [7] and in assay [8] was “inactive” in each case. For the same compound, the Potency in assay [2] is 73.1 nM (active) and 74.2 nM (active); in assay [3] it was 41.1 nM (active) and 148 nM (active).

As to `C=CC(=O)Nc1cc2c(Nc3ccc(F)c(Cl)c3)ncnc2cc1OCCCN1CCOCC1`, the Potency result in [1], in [4] and in [9] was “inactive” throughout. The Potency is 596 nM (active) and 742 nM (active) in assay [2]; 944 nM (active) and 742 nM (active) in assay [3]; 2960 nM (active) in assay [5]; 3320 nM (active) in [6]; 5260 nM (active) in assay [8]; 1.46 µM (active) and 6.31 µM (active) in assay [10].

Turning to `Cc1ccc(C(=O)Nc2ccc(S(=O)(=O)O)c3cc(S(=O)(=O)O)cc(S(=O)(=O)O)c23)cc1NC(=O)c1cccc(NC(=O)Nc2cccc(C(=O)Nc3cc(C(=O)Nc4ccc(S(=O)(=O)O)c5cc(S(=O)(=O)O)cc(S(=O)(=O)O)c45)ccc3C)c2)c1`, the Potency result in assay [1], in [2], in assay [3], in assay [4] and in assay [10] was “inactive” each time. Also, the Potency in assay [5] was 8330 nM (active); in assay [11], 4690 nM (active). Moreover, the activity (max response) in assay [12] was -19.9% (inactive) and 5.07% (inactive).

`Nc1nc(N)nc(-c2cc(Cl)ccc2Cl)n1`: the Potency result in assay [1], in assay [2], in assay [3], in [4], in assay [5] and in [6] was “inactive” in each case. Further, the Potency entry in [7], in assay [9], in [13] and in [10] was “inactive” in each case. Moreover, in [12], the activity (max response) was 2.1% (inactive) and -6.28% (inactive).

In the case of `O=P(O)(O)C(O)(Cc1cccnc1)P(=O)(O)O`, the Potency result in assay [1], in assay [2], in assay [3], in [4], in [5] and in assay [7] was “inactive” throughout. Further, the Potency entry in assay [9], in assay [8] and in [10] was “inactive” in each case.

On to `Nc1nc(Cl)nc2c1ncn2[C@H]1C[C@H](O)[C@@H](CO)O1`, for which the Potency result in assay [1] and in assay [10] was “inactive” each time. The Potency in assay [2] was 93.4 nM (active); in assay [3], 148 nM (active); in assay [4] it was 209 nM (active); in assay [5], 148 nM (active); in assay [6], 132 nM (active); in assay [9], 235 nM (active). For the same compound, the Potency is 187 nM (active) in assay [8], 105 nM (active) in [14], 105 nM (active) in assay [11] and 66.2 nM (active) in assay [13].

On to `C1COC(NC(C2CC2)C2CC2)=N1`, for which the Potency entry in assay [1], in assay [2], in [3], in assay [4], in assay [5] and in assay [6] was “inactive” in each case. For the same compound, the Potency result in assay [7], in assay [8] and in assay [10] was “inactive” throughout. Moreover, the activity (max response) in [12] is 14.7% (inactive) and 0.392% (inactive).

Take `Cc1nc2n(c(=O)c1CCN1CCC(c3noc4cc(F)ccc34)CC1)CCCC2`: the Potency entry in [1], in [2], in assay [3], in assay [4], in [5] and in [7] was “inactive” in each case. Besides, the Potency result in [9], in assay [8], in assay [14], in assay [11] and in assay [10] was “inactive” each time. In addition, the activity (max response) in assay [12] was -10.2% (inactive).

For `Cc1nnc(NS(=O)(=O)c2ccc(N)cc2)s1`, the Potency result in assay [1], in assay [2], in [3], in assay [14], in assay [13] and in [10] was “inactive” throughout. For the same compound, the Potency in assay [4] is 9350 nM (active); in assay [5], 5260 nM (active); in assay [7], 7430 nM (active); in [9], 13200 nM (active); in [8], 8330 nM (active). Also, the activity (max response) in assay [12] is -2.08% (inactive) and -2.89% (inactive).

As to `O=C(C1CC1)N1CC[C@@H](Cc2n[nH]c(=O)n2-c2ccc(-c3ccc4occc4c3)cc2)C1`, the results for the Potency in assay [1] and in [3] were 536 nM (active) and 18600 nM (active), respectively. The Potency result in assay [2], in assay [4], in assay [6], in assay [7], in assay [9] and in assay [8] was “inactive” each time.

For `Oc1c(Cl)cc(Cl)c2cccnc12`, the Potency entry in [1], in assay [4] and in assay [6] was “inactive” in each case. For the same compound, the Potency in assay [2] is 5250 nM (active); in assay [3] it was 8330 nM (active); in assay [14], 16600 nM (active); in assay [11] it was 18700 nM (active); in assay [12] it was 3550 nM (active); in assay [10], 7.94 µM (active).

Take `CCn1cc(C(=O)O)c(=O)c2cc(F)c(N3CCNCC3)cc21`: the Potency result in assay [1], in assay [2], in assay [3], in [4], in [5] and in assay [10] was “inactive” in each case. In [8], the Potency is 3320 nM (active).

`CC[N+](CC)(CC)CCOc1cccc(OCC[N+](CC)(CC)CC)c1OCC[N+](CC)(CC)CC`: the Potency result in [1], in [2], in assay [3], in [4], in [5] and in assay [7] was “inactive” in each case. Moreover, the Potency result in assay [9], in assay [8], in assay [14], in [11], in assay [13] and in [10] was “inactive” in each case. For the same compound, in [12], the activity (max response) is 11.3% (inactive) and -11.4% (inactive).

As for `CCCn1c(=O)c2[nH]c(-c3cnn(Cc4cccc(C(F)(F)F)c4)c3)nc2n(CC)c1=O`, the Potency entry in assay [1], in [2], in [3], in assay [7], in assay [14] and in [11] was “inactive” each time. Moreover, the Potency entry in [13] and in [10] was “inactive” throughout. The values for the Potency in assay [4], in assay [9] and in assay [8] were 6620 nM (active), 4180 nM (active) and 418 nM (active), respectively. Moreover, the activity (max response) in assay [12] is 6% (inactive).

With `COC[C@H](NC(=O)c1cnc(C)s1)C(=O)N[C@@H](COC)C(=O)N[C@@H](Cc1ccccc1)C(=O)[C@@]1(C)CO1`, the Potency entry in assay [1] was “inactive”. The Potency is 66.1 nM (active) in [2]; 83.3 nM (active) in [3]; 469 nM (active) in [4]; 332 nM (active) in [6]; 235 nM (active) in assay [7]; 235 nM (active) in assay [9]. The Potency was 264 nM (active) in assay [8]; 93.5 nM (active) in [14]; 83.3 nM (active) in assay [11]; 83.3 nM (active) in [13]; 316 nM (active) in [12]; 0.282 µM (active) in assay [10].

Turning to `C=CCn1c(=O)c2cnc(Nc3ccc(N4CCN(C)CC4)cc3)nc2n1-c1cccc(C(C)(C)O)n1`, the Potency in assay [1] is 10000 nM (active); in [2], 525 nM (active); in [3] it was 259 nM (active) and 372 nM (active); in assay [4] it was 1050 nM (active); in assay [5], 418 nM (active); in assay [7], 1050 nM (active). Also, the Potency was 1870 nM (active) in assay [9]; 2640 nM (active) in [8]; 235 nM (active) in assay [14]; 148 nM (active) in [13]; 3550 nM (active) in assay [12]; 1 µM (active) in [10].

The record behind these values is PubChem BioAssay (NCATS).
